Screening data as filed in PubChem BioAssay.
nsP2pro inh – inhibitors of chikungunya virus nsP2 protease; Q8JUX6; FRET peptide cleavage, nsP2pro, fluorescence 1 h; Potency, µM (highest dose often 24.9 µM), for the others: top-dose activity change, negative = inhibition, usual class: inhibitors; 31,000 compounds, 1.1% hits; AID 1964107; also: nearly all actives have a fitted effect of over 60% in size
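FRET cleavage of 2.5 uM peptide 2 by 150 nM CHIKV protease domain at pH 8.0 (Tris, Tween 20). Compounds at 7 concentrations (up to 25 uM) preincubated 15 min. Fluorescence read after 1 h at room temperature.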
nsP2 cell sec – cell-based CHIKV nsP2 protease inhibition, secondary; shares compounds with nsP2pro inh; cell-based CHIKV nsP2 protease reporter assay; Potency, µM (series often up to 51.1 µM), for the others: top-dose activity change, negative = inhibition, most hits filed as inhibitors; 450 compounds, 10% hits; AID 1964100; also: nearly all actives have a fitted effect of over 70% in size
CHIKV NSP2 FL – inhibits full-length CHIKV NSP2 enzyme; shares compounds with nsP2pro inh; Full-length CHIKV NSP2 protease enzymatic counterscreen; Potency, µM (highest dose often 50.7 µM), inactives show top-dose activity change, negative = inhibition, usual class: inhibitors; 410 compounds, 39% hits; AID 1964101; also: nearly all actives have a fitted effect of over 65% in size
Furin counterscr – selectivity counter-screen for CHIKV nsP2 protease inhibitors: human furin; shares compounds with nsP2pro inh; AID 1964102; Recombinant human furin enzymatic counterscreen, fluorogenic substrate; 410 compounds, 6% hits; Potency, µM (doses to about 50.6 µM), for inactives: at the top dose activity change, negative = inhibition, usual class: inhibitors
NS23 peptide cs – nsP2pro inhibition on native NS2/3 peptide substrate; 410 compounds, 34% hits; AID 1964103; shares compounds with nsP2pro inh; Potency, µM (doses to about 51 µM), without a hit: at the highest dose activity change, negative = inhibition, hits mostly inhibitors; Purified CHIKV nsP2 protease, endogenous NS2/3 peptide cleavage; also: nearly all actives have a fitted effect of over 55% in size
Papain counter – selectivity counter-screen for CHIKV nsP2 protease inhibitors: papain; 410 compounds, 5% hits; purified papain protease activity, enzymatic inhibition; Potency, µM (top dose mostly 51 µM), inactives show at the top dose activity change, negative = inhibition, hits mostly inhibitors; AID 1964104; shares compounds with nsP2pro inh
Target sequence (P00784 whole entry, looked up): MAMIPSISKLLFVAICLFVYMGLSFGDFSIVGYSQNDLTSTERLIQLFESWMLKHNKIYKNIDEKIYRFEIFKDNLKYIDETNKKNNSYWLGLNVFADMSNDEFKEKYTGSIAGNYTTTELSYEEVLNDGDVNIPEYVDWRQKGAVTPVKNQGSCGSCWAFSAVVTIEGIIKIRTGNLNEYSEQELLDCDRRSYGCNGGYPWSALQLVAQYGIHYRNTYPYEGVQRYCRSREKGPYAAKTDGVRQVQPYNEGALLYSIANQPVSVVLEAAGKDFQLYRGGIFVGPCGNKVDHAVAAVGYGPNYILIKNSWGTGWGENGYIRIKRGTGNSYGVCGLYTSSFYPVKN
nsP2pro confirm – CHIKV nsP2 protease inhibition, confirmatory qHTS; Potency, µM (titrated, usually from 25.5 µM), for inactives: at the top dose activity change, negative = inhibition, most hits filed as inhibitors; 410 compounds, 43% hits; CHIKV nsP2 protease enzymatic activity, qHTS; AID 1964105; shares compounds with nsP2pro inh; also: nearly all actives have a fitted effect of over 75% in size
HCV NS3 4A cs – selectivity counter-screen for CHIKV nsP2 protease inhibitors: HCV NS3/4A. shares compounds with nsP2pro inh. Potency, µM (doses to about 50.9 µM), usual class: inhibitors. 410 compounds, 20% hits. HCV NS3/4A protease biochemical counterscreen; also: nearly all actives have a fitted effect of over 55% in size
* = called active by the depositor; i = inactive; u = inconclusive; x = no result shown; ! = not active in a repeat; [ ] = dose if it differs, or a comment. The sample as a whole holds a higher share of hits than the screen did. Calls follow the shape of the full dose curve. % is scaled to controls: 0 for no effect and ±100 for the full control effect; potency is read from the fitted curve at half-maximal effect.

SMILES	nsP2pro inh	others
Cc1cc(C)nc(SCC(=O)Nc2ncc(Cc3cccc4ccccc34)s2)n1	12%
CC1CCN(CC2CCCN(C(=O)NC3CCCCC3)CC2)CC1 (centres undefined)	i
NCCc1c[nH]c2ccccc12	-22%
CC(C)(C)OC(=O)N1CCN(c2ccc(NCc3cc(-c4ccc(C#N)cc4)co3)cc2)CC1	i
O=C(NO)c1cccc(C(=O)NCCc2ccccc2)c1	-8%
Cc1sc2c(c1C)C(c1ccc(Cl)cc1)=N[C@@H](CC(N)=O)c1nnc(C)n1-2	-1%
Cc1ccc(OCCC2CCN(C(=O)c3cc(CN4CCOCC4)on3)C2)cc1 (centres undefined)	2%
Cn1cccc1CN=C1NC2=C(C(=O)CCC2)C(c2[nH]ncc2Cl)N1 (centres undefined)	-2%
CN1CCc2nc(C(=O)N[C@@H]3C[C@@H](C(=O)N(C)C)CC[C@@H]3NC(=O)C(=O)Nc3ccc(Cl)cn3)sc2C1	u	nsP2 cell sec=-10%;CHIKV NSP2 FL=14%;Furin counterscr=12%;NS23 peptide cs=6%;Papain counter=-4%;nsP2pro confirm=-12%;HCV NS3 4A cs=i
N#Cc1c(-c2ccco2)no[n+]1[O-]	-7%
Cc1cccc(N2CCN(S(=O)(=O)c3ccc(F)c(C(=O)Nc4cccc(Cl)c4C)c3)CC2C)c1 (centres undefined)	-6%
C=CCN1C[C@H](C(=O)N(CCCN(C)C)C(=O)NCC)C[C@@H]2c3cccc4[nH]cc(c34)C[C@H]21	u	nsP2 cell sec=7%;CHIKV NSP2 FL=-8%;Furin counterscr=-2%;NS23 peptide cs=-8%;Papain counter=-8%;nsP2pro confirm=29%;HCV NS3 4A cs=i
O=S(=O)(Nc1ccc2ccccc2c1)c1ccc(NCc2cccc(Cl)c2O)cc1	4%
Cc1cc(-c2nnc3n2CCCCC3)c(C)n1-c1ccc(C(C)(C)C)cc1	i
O=C(OC[C@H]1O[C@@H](OC(=O)c2cc(O)c(O)c(O)c2)[C@H](O)[C@@H](OC(=O)c2cc(O)c(O)c(O)c2)[C@@H]1O)c1cc(O)c(O)c(O)c1	14%
C=CCC/C=C/C#CCCCCCCCC[C@H]1C(=O)O[C@H](C)[C@@H]1O	u	nsP2 cell sec=u;CHIKV NSP2 FL=u;Furin counterscr=-9%[33.5 µM];NS23 peptide cs=-8%[33.5 µM];Papain counter=u;nsP2pro confirm=u;HCV NS3 4A cs=i
CC1=CC(=O)[C@@]2(C(C)C)C[C@@H]12	31%
Cc1ccc([N+](=O)[O-])[c]2c1[O][Hg]2	1.6µM*	nsP2 cell sec=1.4µM*;CHIKV NSP2 FL=u;Furin counterscr=1.3µM*;NS23 peptide cs=5.8µM*;Papain counter=-17%;nsP2pro confirm=0.71µM*;HCV NS3 4A cs=0.26µM*
COc1cc(OC)cc(N2CCN(C(=S)Nc3cc(C)cc(C)n3)CC2)c1	i
COc1ccc(CCNC(=O)C(C)C2CCOCC2)cc1OC (centres undefined)	-1%
CC[C@H](C)C(=O)O[C@H]1C[C@@H](C)C=C2C=C[C@H](C)[C@H](CC[C@@H]3C[C@@H](O)CC(=O)O3)[C@H]21	-13%
COc1ccc(Cl)cc1CNCCSc1nnnn1-c1ccccc1	-30%
COc1ccc(NC(=O)c2ccc3nc(CCc4ccccc4)oc3c2)cc1	15%
COc1cc(O)c([C@H](CC(=O)N2CC(C)CC(C)C2)c2ccc3c(c2)OCO3)c(OC)c1 (some centres undefined)	-11%[39.2 µM]
CN1CCc2cccc3c2[C@H]1Cc1ccc(O)c(O)c1-3	3.1µM*	nsP2 cell sec=u;CHIKV NSP2 FL=26µM*;Furin counterscr=23µM*;NS23 peptide cs=16µM*;Papain counter=14%;nsP2pro confirm=5µM*;HCV NS3 4A cs=i
SMILES	nsP2pro inh	others
Cc1noc(C)c1[S+](=O)([O-])N1CC(Oc2ccc(F)cc2F)C1	3%
FC(F)(F)c1ccc(CNc2nc(-c3ccccc3C(F)(F)F)nc3ccccc23)cc1	i
C#CC(=O)N(c1ccc(OC)cc1OC)C(C(=O)NCC(=O)OCC)c1cccs1 (centres undefined)	0.62µM*	nsP2 cell sec=-17%;CHIKV NSP2 FL=1.3µM*;Furin counterscr=-5%;NS23 peptide cs=2.9µM*;Papain counter=-8%;nsP2pro confirm=0.8µM*;HCV NS3 4A cs=i
COc1ccc(-c2ncc(CN3CCCC4(C3)CN(C)C(=O)O4)cn2)cc1 (centres undefined)	-8%
CC(Nc1ccc([S+](=O)([O-])Nc2nccs2)cc1)c1ccccc1 (centres undefined)	-5%
Cc1cc(C)nc(NC(=S)N2CCN(c3cncc4ccccc34)CC2)c1	-4%
CC(C)N(CCC(=O)c1ccc2ccccc2c1)Cc1ccccc1	0.56µM*	nsP2 cell sec=u;CHIKV NSP2 FL=0.92µM*;Furin counterscr=-12%;NS23 peptide cs=5.8µM*;Papain counter=96%;nsP2pro confirm=0.5µM*;HCV NS3 4A cs=i
O=C(Cc1cccn1-c1ccc(F)cc1)N1CCCCC1	-20%
COc1cc(C(=O)N[C@@H]2[C@@H](c3ccccc3)[C@@H](CO)N3CCCC[C@H]23)cc(OC)c1OC	-8%
C=C(C)C(=O)O[C@H]1C[C@@](C)(O)C2(O)CCC(C)(/C=C3/OC(=O)C(COC)=C31)O2 (some centres undefined)	u	nsP2 cell sec=u;CHIKV NSP2 FL=u;Furin counterscr=-10%[33.5 µM];NS23 peptide cs=u;Papain counter=-9%[33.5 µM];nsP2pro confirm=u;HCV NS3 4A cs=u
Cc1ccc(S(=O)(=O)Nc2cc(SCC(=O)O)c(O)c3ccccc23)cc1[N+](=O)[O-]	x	nsP2 cell sec=u;CHIKV NSP2 FL=4.1µM*;Furin counterscr=-9%;NS23 peptide cs=2.6µM*;Papain counter=18µM*;nsP2pro confirm=0.9µM*;HCV NS3 4A cs=i
C/C=C(\C)C(=O)O[C@H]1CC2C(=C1C)[C@H]1OC(=O)[C@](C)(O)[C@]1(O)[C@H](OC(=O)CCC)C[C@@]2(C)OC(C)=O (some centres undefined)	-2%[10 µM]
Nc1nc2c(s1)CCN(Cc1ccc(Cl)cc1)CC2	8.8µM*	nsP2 cell sec=105%;CHIKV NSP2 FL=4%;Furin counterscr=7%;NS23 peptide cs=-17%;Papain counter=-12%;nsP2pro confirm=u;HCV NS3 4A cs=i
Cc1cc(-c2nnc3n2CCCCC3)c(C)n1-c1cccnc1	-5%
Cc1nc(CCN(C)c2ncnc3ccc(-c4ccc5c(c4)OCO5)cc23)cs1	1%
COC(=O)N[C@H](C(=O)N1CCC[C@H]1c1ncc(-c2ccc(-c3ccc(-c4cnc([C@@H]5CCCN5C(=O)[C@@H](NC(=O)OC)C(C)C)[nH]4)cc3)cc2)[nH]1)C(C)C	u	nsP2 cell sec=-11%;CHIKV NSP2 FL=u;Furin counterscr=-8%;NS23 peptide cs=-19%;Papain counter=i;nsP2pro confirm=u;HCV NS3 4A cs=i
CC1=C(C(=O)O)N2C(=O)[C@@H](NC(=O)[C@H](N)c3ccccc3)[C@H]2SC1	0.31µM*	nsP2 cell sec=-6%;CHIKV NSP2 FL=0%;Furin counterscr=-9%;NS23 peptide cs=1%;Papain counter=-10%;nsP2pro confirm=-21%;HCV NS3 4A cs=i
COC(=O)c1c(NC(=O)CCCOc2cccc(C)c2)sc2c1C(C(=O)OC)CC2 (centres undefined)	1.9µM*	nsP2 cell sec=15µM*!;CHIKV NSP2 FL=18µM*;Furin counterscr=-12%;NS23 peptide cs=5.2µM*;Papain counter=-11%;nsP2pro confirm=2.5µM*;HCV NS3 4A cs=i
CCCS(=O)(=O)Nc1ccc(=O)n2c1[C@@H]1C[C@@H](CN(C(=O)Nc3ccc(OC)cc3)C1)C2	u	nsP2 cell sec=3%;CHIKV NSP2 FL=u;Furin counterscr=-9%;NS23 peptide cs=u;Papain counter=-2%;nsP2pro confirm=u;HCV NS3 4A cs=u
O=C(CC(c1ccccc1)c1ccccc1F)N1CCN(c2ccncc2)CC1 (centres undefined)	i
CC(C)C[C@H](N)c1nnc(SCc2ccc(Cl)cc2Cl)o1	u	nsP2 cell sec=31%
CCOC(=O)C1CCN(C(=O)C2(NC(=O)Nc3ccccc3Cl)CCCC2)CC1	0%[10 µM]
